Laboratory results reported in PubChem BioAssay (NCI).
Compounds without any hit were thinned out: in the full panel of roughly 79,000, 15% have a hit. Activity calls are given as the source filed them. No stated cut-off is given here; in the data, active means growth inhibition above about 70%; inactive means the rest.

Experiments:
[1] = NCI Yeast Anticancer Drug Screen. Data for the rad50 strain (AID 155);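 further: 0% = growth of vehicle-only cultures of the same strain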; conditions: S. cerevisiae rad50 strain growth inhibition, stronger effect = higher value
Outline: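 DNA repair mutant yeast, compound exposure, growth read-out; inhibition is taken relative to vehicle.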

[2] = NCI Yeast Anticancer Drug Screen. Data for the mec2-1 strain (AID 157); conditions: S. cerevisiae mec2-1 strain, stronger effect = higher value
Outline: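 Yeast mec2-1 mutant treated with compound. Readout: growth inhibition vs vehicle controls.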

[3] = NCI Yeast Anticancer Drug Screen. Data for the sgs1 mgt1 strain (AID 161);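 further: 0% = growth of cultures given vehicle only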; conditions: S. cerevisiae sgs1 mgt1 strain, stronger effect = higher value
Outline: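 Test agents were incubated with a DNA-repair-mutant yeast strain. Growth was then read and compared against vehicle-treated controls.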

[4] = NCI Yeast Anticancer Drug Screen. Data for the cln2 rad14 strain (AID 165);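 further: 0% = growth equal to vehicle treated cultures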; conditions: S. cerevisiae cln2 rad14 strain, stronger effect = higher value
Outline: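 cln2 rad14 yeast strain; compound exposure; growth inhibition read vs vehicle controls.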

[5] = NCI Yeast Anticancer Drug Screen. Data for the bub3 strain (AID 167); conditions: S. cerevisiae bub3 mutant strain, stronger effect = higher value
Outline: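 In this screen, a yeast mutant lacking normal mitotic checkpoint function is challenged with compound. Relative growth versus vehicle gives the inhibition value.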

[6] = NCI Yeast Anticancer Drug Screen. Data for the mlh1 rad18 strain (AID 175); conditions: S. cerevisiae mlh1 rad18 strain growth inhibition, stronger effect = higher value
Outline: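 Yeast w/ defined DNA-repair lesions; compound exposure; growth vs vehicle controls → % inhibition.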

[7] = at 5.0 µM (retest, dose inferred, filed as 0.5)
[8] = at 50.0 µM (retest, dose inferred, filed as 5.0)

Measured: growth inhibition

Cc1ccc(/C=C2\CCC/C(=C\c3ccc(O)c(CN4CCCCC4)c3)C2=O)cc1
inactive: [1]; [7] 16% | [1]; [8] 22% | [1]; at 50.0 µM 6.8% | [2]; [7] 4% | [2]; [8] 15% | [2]; at 50.0 µM -15.2% | [3]; [7] 0% | [3]; [8] 25% | [4]; [7] 7% | [4]; [8] 27% | [4]; at 50.0 µM 42.1% | [5]; [7] -34% | [5]; [8] 28% | [5]; at 50.0 µM 66.5% | [6]; [7] 9% | [6]; [8] 18%
active: [3]; at 50.0 µM 70.9% | [6]; at 50.0 µM 84%

CC(O)c1cc(-c2ccc(Cl)cc2)nc2ccccc12 (stereo not given)
inactive: [1]; [7] 12% | [2]; [7] 4% | [3]; [7] 6% | [4]; [7] 14% | [5]; [7] 1% | [6]; [7] -1%
active: [1]; [8] 97% | [1]; at 50.0 µM 97.8% | [2]; [8] 98% | [2]; at 50.0 µM 97.2% | [3]; [8] 98% | [3]; at 50.0 µM 98% | [4]; [8] 98% | [4]; at 50.0 µM 97.2% | [5]; [8] 98% | [5]; at 50.0 µM 97.8% | [6]; [8] 97% | [6]; at 50.0 µM 96.5%

[O-]c1c2cc(-[n+]3c(-c4ccccc4)cc(-c4ccccc4)cc3-c3ccccc3)cc1CO[C@@H](c1ccccc1)[C@H](c1ccccc1)OCc1cccc(n1)CO[C@@H](c1ccccc1)[C@H](c1ccccc1)OC2
active: [1]; [7] 98% | [1]; [8] 96% | [1]; at 50.0 µM 87.2% | [2]; [7] 98% | [2]; [8] 98% | [2]; at 50.0 µM 90.8% | [3]; [7] 100% | [3]; [8] 98% | [3]; at 50.0 µM 90.5% | [4]; [7] 97% | [4]; [8] 98% | [4]; at 50.0 µM 90.2% | [5]; [7] 99% | [5]; [8] 99% | [5]; at 50.0 µM 89.3% | [6]; [7] 98% | [6]; [8] 97% | [6]; at 50.0 µM 86.7%

C1=Nc2ccccc2/C1=C/c1ccccc1
inactive: [1]; [7] 10% | [1]; [8] 22% | [2]; [7] -9% | [2]; [8] 20% | [2]; at 50.0 µM 48.8% | [3]; [7] -13% | [3]; [8] 19% | [3]; at 50.0 µM 49.7% | [4]; [7] 27% | [4]; [8] 26% | [4]; at 50.0 µM 40% | [5]; [7] 9% | [5]; [8] 38% | [5]; at 50.0 µM 64.4% | [6]; [7] 2% | [6]; [8] 50% | [6]; at 50.0 µM 52.1%
active: [1]; at 50.0 µM 72.9%

Cc1nc(Cl)c(C#N)c(C)c1[N+](=O)[O-]
inactive: [1]; [7] -103% | [2]; [7] -31% | [3]; [7] -46% | [4]; [7] -37% | [5]; [7] -63% | [6]; [7] -115%
active: [1]; [8] 91% | [1]; at 50.0 µM 79.9% | [2]; [8] 81% | [2]; at 50.0 µM 81.9% | [3]; [8] 84% | [3]; at 50.0 µM 70.3% | [4]; [8] 75% | [4]; at 50.0 µM 87% | [5]; [8] 83% | [5]; at 50.0 µM 75.3% | [6]; [8] 91% | [6]; at 50.0 µM 84.8%
